Sampled rows, rich in hits. Any-hit rate of the full collection: about 2%.
LDHA inh: LDHA (human) enzyme inhibition | activity change, % (values are at about 110 or 230 µM) | purified LDHA, NADH/diaphorase-resazurin fluorescence; active compounds read low | AID 1347041 | actives 0.15% (n = 480,000); in the data active = activity change below about -30%; inconclusive = mostly about -25% to -30%;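 also: plate controls were DMSO wells for no effect and wells without enzyme for full effect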
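Enzyme activity of human lactate dehydrogenase 5 (2 nM; 0.06 mM NADH, 0.2 mM pyruvate, 5 min, RT) is measured via a resazurin/diaphorase fluorescence readout of residual NADH.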
mIDH1 inhibitor: blocks human mutant IDH1 R132H enzyme | Potency, µM (top dose mostly 76.6 µM), without a hit: top-dose activity change, negative = inhibition, hits mostly inhibitors | actives 0.093% (n = 390,000) | O75874 | IDH1-R132H enzyme, NADPH consumption, diaphorase/resazurin fluorescence; also: potency is read from the fitted curve at half-maximal effect; % is scaled to controls: 0 for no effect and ±100 for the full control effect; nearly all actives have a fitted effect of over 65% in size
Target sequence (O75874 whole entry R132H, stated change not applied): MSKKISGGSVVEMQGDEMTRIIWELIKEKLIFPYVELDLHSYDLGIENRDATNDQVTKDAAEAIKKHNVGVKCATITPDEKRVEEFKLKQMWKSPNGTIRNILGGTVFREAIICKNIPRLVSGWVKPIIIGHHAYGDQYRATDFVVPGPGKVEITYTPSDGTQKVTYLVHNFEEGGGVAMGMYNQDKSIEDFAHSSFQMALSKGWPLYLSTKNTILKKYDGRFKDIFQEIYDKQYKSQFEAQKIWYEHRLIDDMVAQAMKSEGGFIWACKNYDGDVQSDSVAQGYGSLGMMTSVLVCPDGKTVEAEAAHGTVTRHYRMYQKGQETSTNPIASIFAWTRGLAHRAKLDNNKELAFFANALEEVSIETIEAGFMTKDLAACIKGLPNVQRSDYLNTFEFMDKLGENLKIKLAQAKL
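IDH1-R132H (0.5 ug/mL dispensed) in pH 7.5 Tris buffer was preincubated 30 min with compound, then given a substrate mix of 0.016 mM NADPH and 2 mM alpha-KG for 80 min at room temperature; remaining NADPH was read by diaphorase/resazurin fluorescence.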
FUS yeast rescue: rescues growth of FUS-expressing yeast. S. cerevisiae FUS-expressing, growth rescue, OD600, 24 h. Potency, µM (series often up to 76.6 µM), usual class: activators. actives 0.24% (n = 390,000);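 also: potency is read from the fitted curve at half-maximal effect; plate controls were DMSO vehicle for no effect and reference control for full effect; nearly all actives have a fitted effect of over 55% in size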
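Yeast expressing FUS under galactose induction, OD 0.005 in 2% galactose medium; compounds in a dilution series, 24 h at 30C. Growth rescue by absorbance at 600 nm; CP55940 positive control, DMSO negative.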
Abeta yeast res: restores growth of yeast expressing A-beta42 peptide | yeast expressing A-beta42, growth rescue, OD600, 48 h; response scale: 0% DMSO, 100% iron-clioquinol control | Potency, µM (series often up to 46.1 µM), usual class: activators | actives 0.063% (n = 410,000) | AID 1347071; also: potency is read from the fitted curve at half-maximal effect; nearly all actives have a fitted effect of over 55% in size
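Growth rescue measured by 600 nm absorbance after 48 h yeast culture at 30 C with compound. Values normalized between DMSO and an equimolar ferric chloride plus clioquinol control.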
TDP-43 yeast inh: inhibitors of TDP-43 toxicity in yeast; Potency, µM (series often up to 46.1 µM), for the others: at the top dose growth rescue (activation), hits mostly activators; TDP-43 expressing yeast growth rescue, BacTiter-Glo, 24 h; actives 1.8% (n = 410,000); also: potency is read from the fitted curve at half-maximal effect; % of control where 0% means no effect; nearly all actives have a fitted effect of over 50% in size
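Luminescence from BacTiter-Glo reports growth of TDP-43-expressing yeast after 24 hr at 30 deg C with compound. Cells were raffinose-pregrown to mid-log, then seeded in galactose medium at OD600=0.02.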
aSyn yeast inh: alpha-synuclein toxicity inhibition in yeast | Yeast expressing alpha-synuclein, growth rescue, BacTiter-Glo, 24 h | Potency, µM (series often up to 46.1 µM), without a hit: at the highest dose growth rescue (activation), actives largely listed as activators | actives 0.14% (n = 370,000) | AID 652106; also: potency is read from the fitted curve at half-maximal effect; % of control where 0% means no effect; nearly all actives have a fitted effect of over 65% in size
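Rescue of yeast growth: cells expressing toxic alpha-synuclein, induced in galactose at OD600 0.02, incubated with compound 24 h at 30 C. ATP luminescence quantified growth; inhibitors of toxicity appear as activators.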
* hit, by the source's call; i = inactive; ? = inconclusive; nt = no result given; ! = not confirmed by another sample; [ ] = dose if it differs, or a comment. Unless noted, calls follow the shape of the dose curve; as a rule, active = well fitted curve in the direction sought with a large enough effect; inconclusive = small, poorly fitted or top-dose-only effect, or another doubt; inactive = no such curve, though single readings can be large; an effect the other way counts as inactive or inconclusive.

SMILES	LDHA inh	mIDH1 inhibitor	FUS yeast rescue	Abeta yeast res	TDP-43 yeast inh	aSyn yeast inh
FC(F)(F)c1cnc(Oc2ccc(-c3nnco3)cc2)c(Cl)c1	-2.0	6.3%	i	?	26.1%	23.4%
CC12CCC(=O)N1C(C(=O)Nc1nc(-c3ccccc3Cl)cs1)CS2 (configuration not stated)	-2.5	4.1%	i	i	10µM*	7.0%
Cc1ccc2[nH]cc(CCNC(=O)NC3CCCCC3)c2c1	14.0	nt	nt	nt	nt	nt
C[C@@]12C(=O)Nc3ccc(F)cc3C(=O)N1[C@H]1c3cc(Cl)ccc3OC[C@@H]1[C@@H]2c1ccccc1	-1.0	5.6%	i	i	17.8µM*	-3.0%
O=C(N/N=C/c1c(O)ccc2ccccc12)C(=O)N1CCCC1	1.4	14.1%	i	?	2.3%	22.4µM*
CCCn1c(=S)[nH]c2cc(Cl)ccc21	-2.1	-2.0%	i	?	?	-5.9%
Cc1ccccc1-c1nc2cc(Cl)ccc2c(=O)o1	-1.5	3.6%	i	i	7.6%	-1.5%
O=C(Nc1cccc2cccnc12)NC12CC3CC(CC(C3)C1)C2	6.7	nt	nt	nt	nt	nt
CCCCn1c(N)c(N(CCOC)C(=O)c2ccc(Cl)c(S(=O)(=O)N3CCCCC3)c2)c(=O)[nH]c1=O	1.4	-4.2%	i	i	-0.1%	-0.5%
O=C(Nc1ccccc1)N1CCCN(c2ccc(C(F)(F)F)cc2[N+](=O)[O-])CC1	-6.0	22.4%	i	i	17.8µM*	13.7%
COc1ccccc1N1CCN(C(=O)CCSCc2ccccc2F)CC1	-4.5	-1.4%	i	i	20µM*!	-0.4%
Cc1cc(OCc2nnc(SCc3ccc(Cl)cc3)n2C)ccc1Cl	9.7	nt	nt	nt	nt	nt
O=C(COc1ncnc2ccc(Br)cc12)Nc1cccc(Br)c1	7.3	nt	nt	nt	nt	nt
Cc1ccc(SC[C@H](C)CN2CCC(NC(=O)OCc3ccccc3)CCC2=O)cc1 (some centres not stated)	1.4	nt	?	i	?	25.1µM*
CC(C)(C)n1nc(-c2ccc(F)cc2)c2c(N)ncnc21	-4.9	9.4%	i	i	-62.2%	?
O=C(CN1CCCN(c2ccc(C(F)(F)F)cn2)CC1)Nc1ccccc1Cl	-1.8	nt	nt	nt	nt	nt
COc1ccc(/C(N)=N/OC(=O)CC2CCCCC2)cc1	-3.0	5.8%	i	i	3.16µM*	-24.9%
COc1ccc(C(C(=O)NC2CCCCC2)N(C(=O)c2ccco2)c2ccccc2OC)cc1 (configuration not stated)	-10.3	-0.2%	i	i	-18.7%	-12.5%
Cc1ccc([N+](=O)[O-])cc1NC(=S)NC(=O)C(C)(C)C	-13.1	3.9%	i	?	?	-3.7%
COc1cc(OC)c(NC(=O)C(C)n2nc(-c3ccc(C)c(C)c3)ccc2=O)cc1Cl (configuration not stated)	2.2	-2.7%	?	i	12.6µM*	nt
O=c1[nH]c(=O)n(Cc2ccco2)c2nccc(-c3ccc4c(c3)OCO4)c12	0.3	nt	nt	nt	nt	nt
CCCOc1ccc(NC(=O)C(C)Oc2cc(C)cc(C)c2)c2cccnc12 (configuration not stated)	36.9	nt	nt	nt	nt	nt
c1ccc2c(c1)OCC(CNc1ncnc3sccc13)O2 (configuration not stated)	-5.3	-6.1%	i	i	20µM*	11.9%
O=C(CCCc1ccccc1)Nc1ccccc1[N+](=O)[O-]	-4.0	-5.3%	i	i	11.2µM*	23.2%
CCn1c(=S)[nH]c2cc(Cl)ccc21	-4.3	8.7%	i	12.6µM*	-9.8%	5.2%
SMILES	LDHA inh	mIDH1 inhibitor	FUS yeast rescue	Abeta yeast res	TDP-43 yeast inh	aSyn yeast inh
C=CCNC(=O)NC(=O)CN(CC)c1cccc(F)c1	-18.4	nt	nt	nt	nt	nt
Cc1c(-c2cccs2)nc2ccccc2c1-c1ccccc1	-0.6	nt	nt	nt	nt	nt
COc1cc2c(C#N)c(N3CCCCC3)nc(N)c2c(N)n1	12.9	11.7%	i	i	?	7.7%
CC1(C)CC(=O)C=C(NC2=CC3OC(c4ccccc4)OCC3OC2=O)C1 (configuration not stated)	-7.2	5.1%	nt	i	12.6µM*	12.6µM*
Cc1cc(C(=O)Cn2c(=O)c3c(ncn3C3CCCC3)n(Cc3ccccc3)c2=O)c(C)n1C	4.7	nt	nt	nt	nt	nt
O=C(O)C1C2C=CC(C3CC23)C1C(=O)O (configuration not stated)	4.0	0.0%	i	i	14.1µM*	6.6%
CCc1nnc(NC(=O)Cc2c(C)c3ccc(OC)c(OC)c3oc2=O)s1	-1.1	nt	nt	nt	nt	nt
O=C(Cc1ccccc1)Nc1cc(C(=O)c2ccccc2)ccc1N1CCOCC1	0.0	1.3%	i	i	12.6µM*	nt
Clc1cccc(-n2cc(-c3ccccc3)c3c(N4CCCCC4)ncnc32)c1	0.1	-11.9%	i	i	?	nt
COc1ccc(-c2cc(C(=O)NCc3ccc(F)cc3)c3ccccc3n2)c(OC)c1	11.1	nt	nt	nt	nt	nt
COc1ccccc1CNc1ncnc2sccc12	-5.6	0.0%	i	i	25.0%	3.2%
Cc1ccccc1C(=O)OCC(=O)NCC1COc2ccccc2O1 (configuration not stated)	-5.0	0.0%	nt	i	14.1µM*	14.0%
CC1(C)NC(=O)N(CCCCOc2ccc(Br)cc2Cl)C1=O	-0.4	-1.9%	i	i	12.6µM*	18.6%
O=C1N[C@@H](Cc2ccccc2)COC(=O)[C@H](Cc2ccc(F)cc2)CC/C=C/C[C@H]1CC(=O)N(CCO)Cc1ccccc1	0.4	-3.1%	22.4µM*	i	29.2%	-0.6%
CSc1nc(NCCOCCO)c2sc3nc(-c4ccco4)c4c(c3c2n1)CCC4	1.8	5.8%	?	i	-3.4%	7.5%
O=[N+]([O-])c1cccc(-c2nn(-c3ccccc3)cc2CO)c1	-1.5	17.8%	i	i	12.6µM*	5.2%
Nc1ccc(NC(=O)c2cccc(C(=O)Nc3ccc(N)cc3Cl)c2)c(Cl)c1	-1.2	-0.3%	11.2µM*!	i	-16.0%	-1.0%
COc1ccc(-c2cc(NCc3ccc(C)cc3)n3cnnc3n2)cc1	-10.7	7.7%	i	i	11.2µM*	nt
O=C(c1ccc(F)cc1)N1CCC(c2nc3ccccc3o2)CC1	-1.7	-9.9%	i	i	28.9%	nt
COc1cccc(OCC(=O)O/N=C(\N)c2ccc(OC)c(OC)c2)c1	-2.8	3.2%	nt	i	11.2µM*	11.2%
CC(C)CCn1cnc2c1c(=O)n(Cc1ccccc1C#N)c(=O)n2Cc1ccccc1	-3.2	nt	nt	nt	nt	nt
Fc1ccc(N=C2NN=C(c3cc(F)ccc3F)CS2)cc1	-0.2	11.2µM*	i	i	?	4.6%
CCNc1nc(-c2ccc3c(c2)CCC(=O)N3)cs1	1.6	nt	nt	nt	nt	nt
Cc1ccc(C)c(NC(=S)NCCSc2ccc(Cl)cc2)c1	-0.5	6.3%	nt	i	21.5%	-4.9%

Source: PubChem
